# Assay results: PubChem BioAssay AID1863 (Southern Research Specialized Biocontainment Screening …, 2009)
# About 480 (0.16%) of roughly 300,000 compounds were called active.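 Rule for the calls: active = inhibition over 29.93%, a cutoff 3 SD above the screen mean, later confirmed by dose response; inconclusive = inhibition over 29.93% but no dose response follow-up; inactive = inhibition at most 29.93% or unconfirmed.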 Only a sample is shown. Entries with a potency or affinity are not part of this list.
# Assay: inhibitors of PhoP regulon expression, primary screen, Salmonella Typhimurium, GFP reporter (AID 1863);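 note: 0% = low Mg2+ inducing control and 100% = high Mg2+ repressing control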
# Conditions: S. Typhimurium PhoP-regulated promoter GFP reporter, 4 h; at 50 µM; active compounds read high
row,Compound,inhibition
1,CCOC(=O)c1sc(N)c(C#N)c1CSc1nnc(C2CC2)n1N,0.84% (inactive)
2,COc1cccc2c1OC[C@@H](CO)[C@H]2N(C)C(=O)Nc1ccc(Cl)cc1,-5.57% (inactive)
3,Cn1nnnc1SCC1=C(C(=O)O)N2C(=O)C(NC(=O)C3CC3c3ccccc3)C2SC1 (centres undefined),5.81% (inactive)
4,CO[C@@]1(NC(=O)CSCC#N)C(=O)N2C(C(=O)O)=C(CSc3nnnn3C)CS[C@@H]21,2.92% (inactive)
5,COC(=O)C(C)Oc1cc(OC(C)C(=O)OC)c2c(-c3ccccc3)cc(=O)oc2c1 (centres undefined),-1.83% (inactive)
6,c1ccc(-c2ccc(-c3ccccn3)nn2)nc1,17.9% (inactive)
7,c1ccc(-c2ccccn2)nc1,1.51% (inactive)
8,C[C@H](NC(=O)C1CC(=O)N(c2ccc3c(c2)OCCO3)C1)C(=O)NC1CCCC1 (some centres undefined),-3.6% (inactive)
9,CCN(CC)C(=O)COc1ccc(N(C)S(=O)(=O)c2ccc(NC(C)=O)cc2)cc1,-5.37% (inactive)
10,COc1cc(-c2nc(N)n[nH]2)cc(OC)c1OC,-10.2% (inactive)
11,COc1cc(Nc2ncnc(N)n2)cc(OC)c1OC,-3.05% (inactive)
12,COc1cccc(OCCNc2cc(Cl)ccc2[N+](=O)[O-])c1,6.62% (inactive)
13,Cc1ccc(NC(=O)C2(C)Cc3ccccc3C(=O)O2)cc1 (centres undefined),-8.33% (inactive)
14,CC1CCN(CC(=O)Nc2cccc(C(=O)Nc3cccc(C(F)(F)F)c3)c2)CC1,0.24% (inactive)
15,O=C(CNC(=O)c1ccccc1)Nc1cccc(C(F)(F)F)c1,-8.93% (inactive)
16,O=C1CCN(N=Nc2cccc(Cl)c2)N1,-4.47% (inactive)
17,COc1ccc(N2CCN(C(=O)CN(C3CCCCC3)S(C)(=O)=O)CC2)cc1,-3.93% (inactive)
18,O=S(=O)(NCc1ccccc1)NCc1ccccc1F,-1.32% (inactive)
19,O=C(O)c1ccc(CNCc2ccccc2F)cc1,0.78% (inactive)
20,Cc1csc(C(=O)O)c1NC(=O)c1c(Cl)cccc1Cl,-3.3% (inactive)
21,CCOC(=O)c1cn(CC)c2cc3c(cc2c1=O)OCO3,7.75% (inactive)
22,CCn1cc(C(=O)N[C@H](C(=O)O)C(C)C)c(=O)c2cc3c(cc21)OCO3,25.9% (inactive)
23,CCn1nc(C(=O)N2CCN(Cc3ccc4c(c3)OCO4)CC2)c2ccccc2c1=O,-2.79% (inactive)
24,CCn1ccc(=O)c2cc3c(cc21)OCO3,2.11% (inactive)

row,Compound,inhibition
1,Cn1c(SCC(=O)NC2CCCCC2)nnc1-c1cc2cc(Cl)ccc2o1,5.87% (inactive)
2,CCC(=O)NC(c1cccs1)c1ccc2cccnc2c1O (centres undefined),27% (inactive)
3,CC(C)CC(=O)NC(c1cccs1)c1ccc2cccnc2c1O (centres undefined),9.48% (inactive)
4,O=C1OCc2cc(NC(=O)C3CCCO3)ccc21 (centres undefined),13.1% (inactive)
5,COc1ccc(Cc2nc3ccc(C(=O)N4CCC[C@H]4CO)cc3o2)cc1,-5.77% (inactive)
6,Cc1ccc(C)c2c1[nH]c1ccccc12,-11.2% (inactive)
7,COc1ccc2[nH]c3c(=S)nc[nH]c3c2c1,11.1% (inactive)
8,COc1ccc2[nH]c3c(Cl)ncnc3c2c1,2% (inactive)
9,Cc1cc2[nH]c3ccccc3c2c(C)n1,17.6% (inactive)
10,Cc1ccc(C2(c3noc(CN(C)Cc4ccccn4)n3)CCCC2)cc1,1.51% (inactive)
11,O=C(O)Cn1c(O)c(C2=c3ccccc3=NC2=O)sc1=O,3.25% (inactive)
12,COc1cccc(N/C(N)=N/c2nc(C(F)(F)F)cc(C(F)(F)F)n2)c1,-1.8% (inactive)
13,O=S1(=O)N=C(N/N=C/c2cccs2)c2ccccc21,0.95% (inactive)
14,O=S1(=O)N=C(N/N=C/c2ccco2)c2ccccc21,11.7% (inactive)
15,S=c1[nH]c2ccccc2n2c(=S)[nH]nc12,4.88% (inactive)
16,O=c1[nH]c2ccccc2n2cnnc12,3.8% (inactive)
17,C=CCn1c(SCC(=O)OCC)nc2cc(C(=O)NCc3ccco3)ccc2c1=O,-4.98% (inactive)
18,CCCn1nc(C(=O)OCC(=O)Nc2cccc(S(N)(=O)=O)c2)c2ccccc2c1=O,-1.14% (inactive)
19,Nc1[nH]nc2nc3ccccc3cc12,0.6% (inactive)
20,Nc1c2ccccc2nc2ccccc12,20.8% (inactive)
21,Nc1nc(-c2cccnc2)nn1C(=O)c1ccccc1Cl,0.52% (inactive)
22,COc1ccc(-c2csc(NC(=O)COC(=O)c3ccco3)n2)cc1,5.57% (inactive)
23,Cc1ccc(C(=O)OCC(=O)NC(=O)c2cccn2C)cc1[N+](=O)[O-],-12.8% (inactive)
24,COCCCn1c(Cc2csc(Nc3ccc(F)cc3)n2)nnc1SCC(N)=O,0.4% (inactive)

row,Compound,inhibition
1,COc1ccc(/C(C)=N/NC(=O)CNC(=O)c2ccncc2)cc1,-0.07% (inactive)
2,N=c1n(CC(=O)c2ccc([N+](=O)[O-])cc2)c2ccccc2n1Cc1ccc(Cl)cc1,25.9% (inactive)
3,N=c1n(CC(=O)c2ccc([N+](=O)[O-])cc2)c2ccccc2n1Cc1ccccc1,39% (inactive)
4,Cc1cc(C)n(C(=O)CNC(=O)c2ccc3c(c2)OCCO3)n1,-15.6% (inactive)
5,CCO[C@@H]1OC(C(=O)N2CCCCCCC2)=C[C@H](c2cn(C(C)=O)c3ccccc23)[C@H]1CCCO,-5.2% (inactive)
6,COc1ccc(C)cc1-n1c(-c2ccncc2)n[nH]c1=S,-9.19% (inactive)
7,Cc1cccc(NC2=CC(=O)CC(C)(C)C2)c1C,2.2% (inactive)
8,CC(C(=O)c1ccc(-c2ccccc2)cc1)[n+]1cccc(C(N)=O)c1 (centres undefined),2.06% (inactive)
9,CC(C(=O)c1ccc(Br)cc1)[n+]1cccc(NC(=O)c2ccccc2)c1 (centres undefined),-0.32% (inactive)
10,O=C(C[n+]1cccc(CNC(=O)c2ccc(OC(F)F)cc2)c1)Nc1cccc(C(F)(F)F)c1,25.3% (inactive)
11,O=C(C[n+]1cccc(CNC(=O)c2ccc(OC(F)F)cc2)c1)Nc1ccc(F)cc1,5.04% (inactive)
12,CCOc1ccc(C(=O)NCC(=O)N2CCC3CCCCC3C2)cc1OCC (centres undefined),7.73% (inactive)
13,COc1cc(-c2nnc(SCC(=O)/C(C#N)=C(\C)N)o2)cc(OC)c1OC,0.61% (inactive)
14,CCOc1ccc(CCN2C(=O)C(=O)N([C@H](CCCN(C)Cc3ccccc3)CNCc3ccccc3)C[C@@H]2C(C)C)cc1,12.1% (inactive)
15,CN(CCCC[C@H](CNCc1ccc(-c2ccccc2)cc1)N1C[C@H](c2ccccc2)N(CCc2ccc(Cl)c(Cl)c2)C(=O)C1=O)Cc1ccc(-c2ccccc2)cc1,8.2% (inactive)
16,CCc1ccc(N2C(=O)Nc3ccccc3C2(O)C(=O)N2CCN(c3ccccn3)CC2)cc1 (centres undefined),10.3% (inactive)
17,Cn1c(CSc2nc3ccccc3s2)nnc1SCC(=O)NCc1ccccn1,-6.01% (inactive)
18,Cc1cc(/C=C2/C(=O)NN(c3ccccc3)C2=O)c(C)n1-c1ccc(O)cc1,-4.21% (inactive)
19,O=C1NN(c2ccccc2)C(=O)/C1=C/c1coc2ccccc2c1=O,8.22% (inactive)
20,CCOC(=O)C1=C(O)/C(=C/c2cccc(OC)c2O)N=C1C,-9.18% (inactive)
21,Cn1c(CCCNC(=O)c2cccs2)nc2ccccc21,-1.8% (inactive)
22,Cc1ccc(NC(=O)c2ncc(Cl)c(Cl)c2Cl)cc1C,2% (inactive)
23,O=c1[nH]c(=O)n(C2OC(CO)C(O)C2O)cc1Br (centres undefined),3.95% (inactive)
24,Nc1cn(C2OC(CO)C(O)C2O)c(=O)[nH]c1=O (centres undefined),3.77% (inactive)

row,Compound,inhibition
1,Cc1cc(CNC(=O)c2cccnc2Cl)c2ccccc2n1,1.03% (inactive)
2,CC[n+]1c(/C=C/Nc2ccccc2)sc2ccccc21,-20.8% (inactive)
3,CCN1/C(=C/C=C/C=C/C=C/c2sc3ccccc3[n+]2CC)Sc2ccccc21,-8.59% (inactive)
4,CCN1/C(=C\C=C(C(C)=O)C(C)=O)Sc2ccccc21,-11.4% (inactive)
5,CC[n+]1c(/C=C/C=C/N(C(C)=O)c2ccccc2)sc2cc(OC)ccc21,-71.7% (inactive)
6,CC[n+]1c(/C=C(\C)SC)sc2ccccc21,0.17% (inactive)
7,CCN1/C(=C/c2ccc3cc(C)ccc3[n+]2CC)Sc2ccccc21,-133% (inactive)
8,CC[n+]1c(/C=C/C=C/N(C(C)=O)c2ccccc2)sc2ccccc21,-10.1% (inactive)
9,CC[n+]1c(/C=C(/C)SC)sc2ccccc21,0.31% (inactive)
10,COCCN1CCC(CNCc2c(C(=O)N3CCCCC3)nc3c(C)cccn23)C1 (centres undefined),-11.8% (inactive)
11,CCOc1ccccc1CN1CCN(Cc2ccon2)CC1CCO (centres undefined),-9.77% (inactive)
12,COc1ccc2c(CC(=O)Nc3ccc(OC)c(S(=O)(=O)N4CCOCC4)c3)coc2c1,4.59% (inactive)
13,O=C(NCC(O)COc1ccc([N+](=O)[O-])cc1)c1ccccc1 (centres undefined),-9.65% (inactive)
14,Clc1ccc(CNCCC2=CCCCC2)cc1,18.9% (inactive)
15,Cc1ccc(CNCCC2=CCCCC2)cc1,-46.6% (inactive)
16,O=C(NC1CC1)c1c[nH]c2ccc(S(=O)(=O)Nc3cccc(C(F)(F)F)c3)cc2c1=O,14.8% (inactive)
17,CCn1cc(C(=O)O)c(=O)c2cc(F)c(N3CCN(C(=S)NC(=O)c4ccccc4Br)CC3)cc21,8.64% (inactive)
18,C=CCNC(=O)c1cn(CC)c2cc(N3CCN(C(=O)c4ccco4)CC3)c(F)cc2c1=O,5.05% (inactive)
19,CCn1cc(C(=O)NCCc2ccccc2)c(=O)c2cc(F)c(N3CCN(C)CC3)cc21,-0.827% (inactive)
20,CCn1cc(C(=O)NCc2ccccc2)c(=O)c2cc(F)c(N3CCN(C(=O)c4ccco4)CC3)cc21,6.24% (inactive)
21,CCC(CO)NC(=O)c1ccccc1C(F)(F)F (centres undefined),2.52% (inactive)
22,O=C(O)C1C2CCC(O2)C1C(=O)Nc1ccccc1Br (centres undefined),-9.38% (inactive)
